Rows were chosen to be rich in hits. Some 0.81% of all compounds tested hit in one or more screens of this group.
CatL block = inhibitors of human cathepsin L | P07711 | AID 460 | purified cathepsin L, fluorogenic substrate, fluorescence | inhibition, %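 (tested at 10 µM)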 | 58,000 tested, 0.17% active; in the data active means inhibition above about 45%
Target sequence (P07711 114-288 limits assumed): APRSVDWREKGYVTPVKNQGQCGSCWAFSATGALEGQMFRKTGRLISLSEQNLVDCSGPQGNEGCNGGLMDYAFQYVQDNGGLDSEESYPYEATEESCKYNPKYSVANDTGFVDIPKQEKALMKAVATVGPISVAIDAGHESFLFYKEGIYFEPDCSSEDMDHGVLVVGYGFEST
Target sequence (P07711 292-333 limits assumed): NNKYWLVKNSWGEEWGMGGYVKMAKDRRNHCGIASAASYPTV
CatB mixtures = inhibitors of human cathepsin B in compound mixtures; inhibition, %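 (ten-compound pools at 5 µM per compound and 50 µM total)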; P07858; AID 488; 62,000 tested, 0.06% active; Purified cathepsin B, AMC dipeptide fluorescence; in the data active means inhibition above about 22%, passing the limit was not always enough
E coli RNAP = inhibitors of Escherichia coli RNA polymerase | E. coli RNA polymerase, fluorescence transcription assay | inhibition, %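 (tested at 10 µM)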 | 62,000 tested, 0.2% active | AID 559; in the data active means inhibition above about 20%
CatB block = blocks human cathepsin B protease activity; inhibition, %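 (tested at 10 µM)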; AID 453; 63,000 tested, 0.1% active; purified cathepsin B, fluorogenic substrate, fluorescence; in the data active means inhibition above about 21%
CatS inh = human cathepsin S inhibition | inhibition, %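 (tested at 5 µM per compound within 10-compound mixtures)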 | recombinant cathepsin S, AMC dipeptide fluorescence, pooled mixtures | AID 501 | P25774 | 62,000 tested, 0.06% active; in the data active means inhibition above about 32%, passing the limit was not always enough
Target sequence (P25774 115-331 limits assumed): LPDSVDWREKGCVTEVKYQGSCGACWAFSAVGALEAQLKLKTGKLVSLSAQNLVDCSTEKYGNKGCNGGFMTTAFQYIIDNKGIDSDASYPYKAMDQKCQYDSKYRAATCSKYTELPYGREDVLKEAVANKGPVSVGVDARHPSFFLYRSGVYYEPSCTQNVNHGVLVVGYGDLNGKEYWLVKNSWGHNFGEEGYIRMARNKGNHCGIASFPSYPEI
BAP1 inh = blocks human BAP1 ubiquitin-AMC hydrolysis | Q92560 | recombinant BAP1, Ub-AMC hydrolysis fluorescence kinetic; stronger effect = lower value | calls only at 20 µM | 72,000 tested, 0.48% active;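 active means activity remaining at or below 50% of control, provided the compound also passes the data quality filters; inactive means the rest, including low values that fail the filters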
A number is an active result.

How did N#Cc1c(NC(=O)CSc2ncnc3c2cnn3-c2ccccc2Cl)sc2c1CCCC2 do in these assays?
CatL block: inactive; CatB mixtures: inactive; E coli RNAP: inactive; CatB block: inactive; CatS inh: inactive; BAP1 inh: active

Results for O=C(O)/C=C/c1ccc(O)c(O)c1 ?
CatL block: inactive; CatB mixtures: inactive; E coli RNAP: 21; CatS inh: inactive; BAP1 inh: inactive

How did O=C(C1CCN(c2nnc(N3CCCC3=O)s2)CC1)N1CCN(Cc2ccc3c(c2)OCO3)CC1 do in these assays?
CatL block: 47; CatB mixtures: inactive; E coli RNAP: inactive; CatB block: inactive; CatS inh: inactive; BAP1 inh: inactive

What do the screens show for `O=C(NCCC1=CCCCC1)C1CCN(c2nnc(-n3cccc3)s2)CC1`?
CatB mixtures: inactive; E coli RNAP: inactive; CatB block: inactive; CatS inh: inactive; BAP1 inh: inactive

Results for O=C(COc1ccccc1)Nc1nnc(-c2ccccc2)o1 ?
CatB mixtures: inactive; E coli RNAP: inactive; CatB block: inactive; CatS inh: inactive; BAP1 inh: inactive

Results for CCN(C(=O)COc1cc(=O)n(CC)c2ccccc12)c1cccc(Cl)c1 ?
CatL block: inactive; CatB mixtures: inactive; E coli RNAP: inactive; CatB block: 25; CatS inh: inactive; BAP1 inh: inactive

Results for O=C(O)c1ccccc1C(=O)NCc1ccc(F)cc1 ?
CatL block: inactive; CatB mixtures: inactive; E coli RNAP: inactive; CatB block: 21; CatS inh: inactive; BAP1 inh: inactive

What do the screens show for `CC1=C(C)CS(=O)N(S(=O)(=O)c2ccc(Cl)cc2)C1` (stereo not drawn)?
CatB mixtures: 32; E coli RNAP: inactive; CatB block: 24; CatS inh: inactive; BAP1 inh: inactive

What do the screens show for `Cc1ccnc(NC(=O)CCCCC(=O)O)c1`?
BAP1 inh: inactive

How did O=C(COc1ccccc1)Nc1cccc(-c2nnc(-c3ccccc3)o2)c1 do in these assays?
CatL block: inactive; CatB mixtures: inactive; E coli RNAP: inactive; CatB block: inactive; CatS inh: inactive; BAP1 inh: active

What do the screens show for `NC(=O)CN1C(=O)c2ccccc2S1(=O)=O`?
BAP1 inh: inactive

Results for Cn1c(=O)c2c(-c3ccccc3)n(-n3cnnc3)cc2n(C)c1=O ?
CatL block: inactive; CatB mixtures: 50; E coli RNAP: inactive; CatB block: 59; CatS inh: inactive; BAP1 inh: inactive

What do the screens show for `Cc1ccc(-n2c(CNc3ccc(F)cc3)nnc2SCC(=O)N2CCCC2)cc1`?
CatL block: inactive; CatB mixtures: inactive; E coli RNAP: 36; CatB block: inactive; CatS inh: inactive; BAP1 inh: inactive

Results for O=c1cc(CSc2ccccn2)[nH]c(=O)[nH]1 ?
CatL block: inactive; CatB mixtures: inactive; E coli RNAP: inactive; CatB block: inactive; CatS inh: 41; BAP1 inh: inactive

How did CCOc1ccc(N2C(=O)C(N3C(=O)c4ccccc4C3=O)C2c2ccc(N(C)C)cc2)cc1 (stereo not drawn) do in these assays?
BAP1 inh: inactive

Results for CCN(CC)C(=O)c1csc(-c2ccccc2)c1-c1ccccc1 ?
BAP1 inh: inactive

What do the screens show for `CCC(=O)Oc1oc(-c2ccccc2)nc1C=Nc1ccccc1OC`?
CatL block: inactive; E coli RNAP: inactive; CatB block: 26; BAP1 inh: inactive

How did O=C(O)CNC(=O)c1cncc(O)c1 do in these assays?
BAP1 inh: inactive

How did Cc1ccc(CC2SC(=O)NC2=O)cc1Cl (stereo not drawn) do in these assays?
CatL block: inactive; CatB mixtures: inactive; E coli RNAP: inactive; CatB block: inactive; CatS inh: inactive; BAP1 inh: inactive

Results for CC1CCN(Cc2ccc(NC(=O)C3CCN(c4nnc(-n5cccc5)s4)CC3)cc2)CC1 ?
CatL block: 67; CatB mixtures: inactive; E coli RNAP: inactive; CatB block: inactive; BAP1 inh: inactive

What do the screens show for `CCN(CC)C(=O)CSc1nnc([C@@H](N)Cc2ccccc2)o1`?
CatL block: 83; CatB mixtures: inactive; E coli RNAP: inactive; CatB block: inactive; CatS inh: inactive; BAP1 inh: inactive

Results for Cc1ccc(-n2c(CNc3ccc(F)cc3)nnc2SCC(=O)NCc2ccco2)cc1 ?
CatL block: inactive; CatB mixtures: inactive; E coli RNAP: inactive; CatB block: inactive; CatS inh: inactive; BAP1 inh: inactive

How did O=C(O)CSc1ccccn1 do in these assays?
CatL block: inactive; CatB mixtures: inactive; E coli RNAP: inactive; CatB block: inactive; CatS inh: inactive; BAP1 inh: inactive

Results for Cc1cc(=O)c2n(Cc3ccc(Cl)cc3)nc[n+]2[nH]1 ?
CatL block: inactive; CatB mixtures: inactive; E coli RNAP: 49; CatB block: inactive; CatS inh: inactive; BAP1 inh: inactive

What do the screens show for `O=C(C1CCCN(Cc2ccc3c(c2)OCO3)C1)N1CCCC1` (stereo not drawn)?
CatL block: inactive; CatB mixtures: inactive; E coli RNAP: inactive; CatB block: inactive; CatS inh: inactive; BAP1 inh: inactive

How did CC(=O)/C(C#N)=C1\NC(=O)C(Cc2ccccc2Cl)S1 (stereo not drawn) do in these assays?
CatL block: inactive; E coli RNAP: 32; CatB block: inactive; BAP1 inh: inactive

Results for O=C(Nc1nc(-c2ccccn2)cs1)c1ccc(Oc2ccccc2)cc1 ?
BAP1 inh: inactive

How did N#Cc1ccc(-c2ccco2)nc1SCC(=O)c1ccc(Cl)cc1 do in these assays?
CatL block: inactive; E coli RNAP: 21; CatB block: inactive

What do the screens show for `CCN(C(=O)COc1cc(=O)n(CC)c2ccccc12)c1cc(Cl)ccc1OC`?
CatB mixtures: inactive; E coli RNAP: inactive; CatB block: inactive; CatS inh: inactive; BAP1 inh: inactive

How did CC1CCN(S(=O)(=O)c2ccc(Cl)cc2)CC1 do in these assays?
CatL block: inactive; CatB mixtures: inactive; E coli RNAP: inactive; CatB block: inactive; CatS inh: inactive; BAP1 inh: inactive

How did COc1ccc(OC)c(NC(=O)COc2ccc(S(=O)(=O)NC(C)C)cc2)c1 do in these assays?
CatL block: inactive; CatB mixtures: inactive; E coli RNAP: 21; CatB block: inactive; CatS inh: inactive; BAP1 inh: inactive

How did CN(C)c1cc(Nc2ccccc2)c2c3c(onc13)-c1ccccc1C2=O do in these assays?
BAP1 inh: inactive

Results for O=C(OCC#CCSc1nnc(-c2ccc(Br)cc2)o1)c1ccco1 ?
CatL block: inactive; CatB mixtures: inactive; E coli RNAP: 43; CatB block: inactive; CatS inh: inactive; BAP1 inh: inactive

What do the screens show for `O=C(C1CCN(c2nnc(-n3cccc3)s2)CC1)N1CCN(Cc2ccc3c(c2)OCO3)CC1`?
CatL block: 53; CatB mixtures: inactive; E coli RNAP: inactive; CatB block: inactive; CatS inh: inactive; BAP1 inh: inactive

What do the screens show for `Cc1ccc(Cl)cc1N1CCN(C(=O)C2CCN(c3nnc(-n4cccc4)s3)CC2)CC1`?
CatL block: inactive; CatB mixtures: inactive; E coli RNAP: inactive; CatB block: inactive; CatS inh: inactive; BAP1 inh: inactive

Results for CCN(CC)c1ccc2cc(C(N)=O)c(=Nc3ccccc3F)oc2c1 ?
BAP1 inh: inactive

Screening results from PubChem BioAssay.
